Source: PubChem BioAssay (NCATS)
Values without a mark were called inactive. Inconclusive results are not listed. Active and inactive are the calls of the source. Unless noted, calls follow the shape of the dose curve; as a rule, active = well fitted curve in the direction sought with a large enough effect; inconclusive = small, poorly fitted or top-dose-only effect, or another doubt; inactive = no such curve, though single readings can be large; an effect the other way counts as inactive or inconclusive.

What was measured:
[1] = biological target: Lysosomal acid glucosylceramidase (Homo sapiens) (UniProt P04062); assay: Glucocerebrosidase-p2 (AID 348; in the data active = potency below about 10 µM; also: potency is read from the fitted curve at half-maximal effect); conditions: purified GBA, blue fluorogenic substrate, 40 min
Chain of Lysosomal acid glucosylceramidase (Homo sapiens) (P04062 whole entry, looked up): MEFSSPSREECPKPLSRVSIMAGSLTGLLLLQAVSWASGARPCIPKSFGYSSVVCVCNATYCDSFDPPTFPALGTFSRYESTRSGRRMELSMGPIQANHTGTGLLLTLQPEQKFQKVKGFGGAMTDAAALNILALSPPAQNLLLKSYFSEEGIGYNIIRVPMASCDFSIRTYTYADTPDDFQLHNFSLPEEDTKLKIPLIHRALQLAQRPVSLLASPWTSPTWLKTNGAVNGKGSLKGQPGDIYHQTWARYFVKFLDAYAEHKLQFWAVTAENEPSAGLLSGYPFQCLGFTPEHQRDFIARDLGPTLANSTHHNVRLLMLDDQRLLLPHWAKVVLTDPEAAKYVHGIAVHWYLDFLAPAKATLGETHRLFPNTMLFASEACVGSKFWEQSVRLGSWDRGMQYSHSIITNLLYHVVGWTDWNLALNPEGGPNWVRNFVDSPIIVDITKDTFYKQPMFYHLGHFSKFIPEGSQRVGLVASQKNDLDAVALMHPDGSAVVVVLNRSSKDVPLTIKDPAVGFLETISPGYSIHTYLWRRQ
Summary of the method: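 Compounds titrated from 0.6 nM upwards against 0.2 nM enzyme in pH 5.9 citric acid/KH2PO4, taurocholate, tween-20; blue fluorogenic substrate 80 uM, 40 min room temperature, stopped and read Ex 365/Em 440 for AC50.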

[2] = AP1 Signaling Pathway (AID 357; active = well fitted curve in either direction with a large enough effect, not every such curve was filed as active; also: % is scaled to controls: 0 for no effect and ±100 for the full control effect); conditions: ME-180 AP-1-bla reporter, EGF-induced, beta-lactamase ratio, 5 h; at 7.69 µM (top of the series) unless noted
Summary of the method: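 AP-1-bla ME-180 cells with beta-lactamase reporter under AP-1 response element, stimulated with EC50 EGF; compounds titrated, 5 hours at 37 degrees Celsius. CCF4 read at 460/530 nm ratio; positive and negative modulators judged by AC50.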

[3] = biological target: Cytochrome P450 1A2 (Homo sapiens) (UniProt P05177); assay: p450-cyp1a2 (AID 410; calls by dose curve; also: potency is read from the fitted curve at half-maximal effect;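 as to activity change, negative = inhibition: -100% = full effect of reference inhibitor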); conditions: recombinant CYP1A2, luciferin-ME demethylation, luminescence; series mostly up to 57 µM
Chain of Cytochrome P450 1A2 (Homo sapiens) (P05177 whole entry, looked up): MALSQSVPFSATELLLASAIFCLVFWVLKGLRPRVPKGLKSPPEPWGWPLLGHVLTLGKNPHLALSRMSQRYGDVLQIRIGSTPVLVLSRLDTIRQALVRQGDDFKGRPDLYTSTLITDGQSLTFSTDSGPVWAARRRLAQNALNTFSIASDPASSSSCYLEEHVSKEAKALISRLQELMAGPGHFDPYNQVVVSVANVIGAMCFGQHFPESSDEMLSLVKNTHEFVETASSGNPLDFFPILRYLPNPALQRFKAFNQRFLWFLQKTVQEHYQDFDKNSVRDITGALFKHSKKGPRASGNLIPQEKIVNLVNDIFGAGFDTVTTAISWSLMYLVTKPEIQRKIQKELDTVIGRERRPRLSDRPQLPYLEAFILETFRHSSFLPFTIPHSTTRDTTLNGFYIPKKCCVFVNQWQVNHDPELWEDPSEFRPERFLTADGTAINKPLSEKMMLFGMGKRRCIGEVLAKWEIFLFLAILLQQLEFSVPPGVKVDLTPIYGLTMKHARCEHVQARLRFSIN
Summary of the method: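 Luminescent readout of luciferin formed from Luciferin-ME by human CYP1A2; data normalized against complete inhibition by 57 uM furafylline. Enzyme 20nM, substrate 100uM at Km, 100mM KPO4 buffer, 60 min reaction at room temperature.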

[4] = NFAT Signaling Pathway (AID 444; active = well fitted curve in either direction with a large enough effect, not every such curve was filed as active;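 also: carbachol stimulus at about its EC50 of 1 µM final; % is scaled to controls: 0 for no effect and ±100 for the full control effect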); conditions: Jurkat NFAT-bla M1, carbachol, beta-lactamase ratio, 5 h; at 7.69 µM (top of the series) unless noted
Summary of the method: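 Jurkat cells carrying an NFAT-driven β-lactamase reporter and co-transfected muscarinic M1 receptor were treated with compound plus carbachol (1 uM final, an EC50 level) for 5 h at 37 °C. CCF4 loading followed for 1 h at RT; 460/530 nm ratio gave %activity.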

[5] = Stat Signaling Pathway (AID 446; active = well fitted curve in either direction with a large enough effect, not every such curve was filed as active;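 also: ME-180 cervical cancer cells given 40 pM IL-6 alongside compound; SIE-controlled beta-lactamase reporter measured as 460/530 nm FRET emission ratio; % is scaled to controls: 0 for no effect and ±100 for the full control effect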); conditions: ME-180 SIE beta-lactamase reporter, IL-6 stimulated, 5 h; at 7.69 µM (top of the series) unless noted
Summary of the method: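 Screening format detects activators and inhibitors alike: ME-180 SIE-bla cells stimulated at 40 pM IL-6 for 5 hrs with compound, then dual-emission beta-lactamase read at 405 nm excitation.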

[6] = biological target: Glucocorticoid receptor (Homo sapiens) (UniProt P04150); assay: GR-GFP Redistribution (AID 450;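 active = compounds whose dose series gives a full or clear partial fitted curve of increased nuclear translocation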; also: potency is read from the fitted curve at half-maximal effect); conditions: U2OS GR-GFP nuclear translocation, laser cytometry, 2 h
Chain of Glucocorticoid receptor (Homo sapiens) (P04150 whole entry, looked up, the tested form may be a part): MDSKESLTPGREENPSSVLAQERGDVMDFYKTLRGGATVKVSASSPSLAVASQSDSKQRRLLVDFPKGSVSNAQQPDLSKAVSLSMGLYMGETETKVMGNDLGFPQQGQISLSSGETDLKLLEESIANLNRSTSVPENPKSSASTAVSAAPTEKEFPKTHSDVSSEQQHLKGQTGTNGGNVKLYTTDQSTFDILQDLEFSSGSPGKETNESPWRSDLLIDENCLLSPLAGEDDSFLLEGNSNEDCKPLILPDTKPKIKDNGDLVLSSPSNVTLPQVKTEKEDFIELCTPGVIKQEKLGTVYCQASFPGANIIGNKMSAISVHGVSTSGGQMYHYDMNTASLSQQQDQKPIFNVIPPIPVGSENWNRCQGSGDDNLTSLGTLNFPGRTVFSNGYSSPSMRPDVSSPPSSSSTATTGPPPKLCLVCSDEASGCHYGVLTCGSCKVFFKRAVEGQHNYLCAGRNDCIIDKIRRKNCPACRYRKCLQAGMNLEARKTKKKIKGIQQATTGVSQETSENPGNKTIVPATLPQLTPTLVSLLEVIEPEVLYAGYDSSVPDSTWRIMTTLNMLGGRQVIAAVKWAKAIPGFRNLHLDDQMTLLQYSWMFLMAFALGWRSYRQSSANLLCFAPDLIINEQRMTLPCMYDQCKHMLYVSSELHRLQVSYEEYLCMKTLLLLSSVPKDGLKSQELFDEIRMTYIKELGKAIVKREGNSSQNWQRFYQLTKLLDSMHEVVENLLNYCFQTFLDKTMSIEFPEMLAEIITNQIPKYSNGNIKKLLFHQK

[7] = biological target: Glucocorticoid receptor (Homo sapiens) (UniProt P04150); assay: GR-EFC Redistribution (AID 451; calls by dose curve; also: potency is read from the fitted curve at half-maximal effect); conditions: CHO-K1 GR-EFC translocation, beta-gal luminescence, 2 h
Summary of the method: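 CHO-K1 cells stably expressing nuclear-localized β-gal enzyme acceptor and GR fused C-terminally to the enzyme donor fragment; ligand-driven nuclear translocation restores β-gal by complementation. Compounds titrated up to 46 uM final, 2 h at 37 °C; luminescence read.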

[8] = biological target: Mitogen-activated protein kinase 10 (Mus musculus) (UniProt Q61831); assay: JNK3 AlphaScreen Assay (AID 530; active = well fitted curve in either direction with a large enough effect, not every such curve was filed as active;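 also: kinase came from lysate of stimulated human HepG2 cells; signal reports phosphorylation of biotinylated GST-cJun 1-79 at Ser73 with 10 µM ATP; % is scaled to controls: 0 for no effect and ±100 for the full control effect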); conditions: JNK3 lysate, c-Jun phosphorylation; series mostly up to 57.1 µM
Summary of the method: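 Inhibitors reduce antibody binding to phosphorylated biotin-cJun, lowering AlphaScreen luminescence. Lysates from HepG2 cells pre-activated by IL-1beta plus TNF-alpha supplied JNK3; compounds were titrated.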

[9] = biological target: 3',5'-cyclic-AMP phosphodiesterase 4B (Homo sapiens) (UniProt Q07343); assay: qHTS Assay for Inhibitors of PDE-IV (AID 607; active = well fitted activation curve with a large enough effect in the main read-out, with a control signal flat, not every such curve was filed as active; also: % of control where 0% means no effect); conditions: HEK293 ACTOne CNG channel cells, membrane potential fluorescence; series mostly up to 22.9 µM
Chain of 3',5'-cyclic-AMP phosphodiesterase 4B (Homo sapiens) (Q07343 whole entry, looked up): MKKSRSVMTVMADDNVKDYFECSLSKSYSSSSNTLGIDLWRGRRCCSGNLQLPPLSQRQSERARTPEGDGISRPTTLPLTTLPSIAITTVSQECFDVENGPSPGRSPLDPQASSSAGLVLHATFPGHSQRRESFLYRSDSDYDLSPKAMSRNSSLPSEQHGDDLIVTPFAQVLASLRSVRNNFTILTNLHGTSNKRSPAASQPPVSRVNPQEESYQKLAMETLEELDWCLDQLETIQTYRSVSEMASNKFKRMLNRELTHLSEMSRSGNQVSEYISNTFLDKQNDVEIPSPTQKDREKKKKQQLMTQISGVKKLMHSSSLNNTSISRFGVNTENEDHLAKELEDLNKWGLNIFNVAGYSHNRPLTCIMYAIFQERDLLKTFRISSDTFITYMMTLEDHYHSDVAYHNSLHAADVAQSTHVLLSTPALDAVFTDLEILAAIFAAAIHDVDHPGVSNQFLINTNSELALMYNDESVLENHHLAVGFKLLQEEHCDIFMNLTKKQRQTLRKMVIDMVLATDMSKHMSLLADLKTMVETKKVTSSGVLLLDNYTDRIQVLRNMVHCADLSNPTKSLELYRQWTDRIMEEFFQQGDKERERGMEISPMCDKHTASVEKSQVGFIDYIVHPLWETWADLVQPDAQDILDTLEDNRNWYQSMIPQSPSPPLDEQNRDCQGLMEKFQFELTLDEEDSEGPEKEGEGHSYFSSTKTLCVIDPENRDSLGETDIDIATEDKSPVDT
Summary of the method: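 The readout is membrane depolarisation from a cAMP-sensing CNG channel, detected with a potential dye at ex 535/em 590. Cells were HEK293-derived (endogenous PDE-IV) at 1000 cells/well, titrated up to 22.9 uM final.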

[10] = biological target: Cytochrome P450 3A4 (Homo sapiens) (UniProt P08684); assay: qHTS Assay for Inhibitors and Substrates of Cytochrome P450 3A4 (AID 884); conditions: recombinant CYP3A4, Luciferin-PPXE luminescence; series mostly up to 57.1 µM; also: potency is read from the fitted curve at half-maximal effect; nearly all actives have a fitted effect of over 50% in size
Chain of Cytochrome P450 3A4 (Homo sapiens) (P08684 whole entry, looked up): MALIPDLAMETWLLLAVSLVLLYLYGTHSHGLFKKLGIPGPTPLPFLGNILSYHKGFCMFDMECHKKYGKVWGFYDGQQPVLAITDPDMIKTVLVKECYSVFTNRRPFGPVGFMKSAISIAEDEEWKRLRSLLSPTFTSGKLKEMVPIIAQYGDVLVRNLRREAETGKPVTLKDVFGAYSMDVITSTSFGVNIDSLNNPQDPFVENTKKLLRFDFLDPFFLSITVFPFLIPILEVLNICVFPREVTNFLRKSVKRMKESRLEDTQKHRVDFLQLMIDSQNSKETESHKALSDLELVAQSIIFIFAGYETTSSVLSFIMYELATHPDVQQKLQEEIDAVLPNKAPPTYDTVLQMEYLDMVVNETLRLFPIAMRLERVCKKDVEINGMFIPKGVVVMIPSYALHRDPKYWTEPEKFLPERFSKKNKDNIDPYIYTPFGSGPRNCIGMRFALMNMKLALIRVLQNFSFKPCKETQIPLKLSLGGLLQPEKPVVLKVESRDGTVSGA
Summary of the method: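 20 nM human CYP3A4 with 25 uM Luciferin-PPXE (at KM) in 200 mM KPO4, preincubated 10 min with compound; NADPH regeneration started a 60 min RT reaction. Luciferin detected by luminescence, normalized to 57 uM ketoconazole as full inhibition.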

[11] = biological target: Cytochrome P450 3A4 (Homo sapiens) (UniProt P08684); assay: qHTS Assay for Activators of Cytochrome P450 3A4 (AID 885); conditions: recombinant CYP3A4, Luciferin-PPXE luminescence, 60 min; series mostly up to 57.1 µM; also: nearly all actives have a fitted effect of over 65% in size
Summary of the method: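 Steps: enzyme/substrate mix dispensed; compound added, 10 min RT; NADPH regeneration solution added, 60 min RT; luciferin detection buffer stops reaction; 20 min later luminescence measured.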

[12] = biological target: Dual specificity protein kinase CLK4 (Homo sapiens) (UniProt Q9HAZ1); assay: qHTS Assay for Inhibitors of CDC-like Kinase 4 (ADP-FP Assay) (AID 1795); conditions: Transcreener ADP fluorescence polarization; series mostly up to 50 µM; also: nearly all actives have a fitted effect of over 60% in size; also: potency is read from the fitted curve at half-maximal effect
Chain of Dual specificity protein kinase CLK4 (Homo sapiens) (Q9HAZ1 whole entry, looked up): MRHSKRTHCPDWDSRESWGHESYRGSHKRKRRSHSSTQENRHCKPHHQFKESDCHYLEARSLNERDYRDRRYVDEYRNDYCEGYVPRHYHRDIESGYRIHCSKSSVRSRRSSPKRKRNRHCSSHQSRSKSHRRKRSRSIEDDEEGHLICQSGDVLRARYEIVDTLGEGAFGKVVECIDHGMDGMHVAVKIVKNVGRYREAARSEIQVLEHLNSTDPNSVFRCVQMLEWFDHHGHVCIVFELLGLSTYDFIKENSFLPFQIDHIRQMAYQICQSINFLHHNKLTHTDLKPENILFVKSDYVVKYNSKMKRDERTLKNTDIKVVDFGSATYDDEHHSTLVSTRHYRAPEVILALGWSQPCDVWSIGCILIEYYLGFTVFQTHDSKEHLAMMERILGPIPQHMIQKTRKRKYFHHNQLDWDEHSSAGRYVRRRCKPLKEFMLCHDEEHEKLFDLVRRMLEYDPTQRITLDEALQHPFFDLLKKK
Summary of the method: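 Kinase activity was measured as ADP production using Transcreener orange tracer (4 nM) and ADP antibody (1 ug/mL) fluorescence polarization, with ADP calculated from a calibration curve. The 1 h reaction contained 6.25 nM Clk4, 1 uM ATP and 100 uM RS peptide at pH 7.5 with Mg2+.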

[13] = biological target: Ubiquitin carboxyl-terminal hydrolase 1 (Homo sapiens) (UniProt O94782); assay: Inhibitors of USP1/UAF1: Pilot qHTS (AID 504865); conditions: purified USP1/UAF1, Ub-rhodamine cleavage fluorescence; series mostly up to 54.9 µM; also: nearly all actives have a fitted effect of over 35% in size; also: potency is read from the fitted curve at half-maximal effect
Chain of Ubiquitin carboxyl-terminal hydrolase 1 (Homo sapiens) (O94782 whole entry, looked up): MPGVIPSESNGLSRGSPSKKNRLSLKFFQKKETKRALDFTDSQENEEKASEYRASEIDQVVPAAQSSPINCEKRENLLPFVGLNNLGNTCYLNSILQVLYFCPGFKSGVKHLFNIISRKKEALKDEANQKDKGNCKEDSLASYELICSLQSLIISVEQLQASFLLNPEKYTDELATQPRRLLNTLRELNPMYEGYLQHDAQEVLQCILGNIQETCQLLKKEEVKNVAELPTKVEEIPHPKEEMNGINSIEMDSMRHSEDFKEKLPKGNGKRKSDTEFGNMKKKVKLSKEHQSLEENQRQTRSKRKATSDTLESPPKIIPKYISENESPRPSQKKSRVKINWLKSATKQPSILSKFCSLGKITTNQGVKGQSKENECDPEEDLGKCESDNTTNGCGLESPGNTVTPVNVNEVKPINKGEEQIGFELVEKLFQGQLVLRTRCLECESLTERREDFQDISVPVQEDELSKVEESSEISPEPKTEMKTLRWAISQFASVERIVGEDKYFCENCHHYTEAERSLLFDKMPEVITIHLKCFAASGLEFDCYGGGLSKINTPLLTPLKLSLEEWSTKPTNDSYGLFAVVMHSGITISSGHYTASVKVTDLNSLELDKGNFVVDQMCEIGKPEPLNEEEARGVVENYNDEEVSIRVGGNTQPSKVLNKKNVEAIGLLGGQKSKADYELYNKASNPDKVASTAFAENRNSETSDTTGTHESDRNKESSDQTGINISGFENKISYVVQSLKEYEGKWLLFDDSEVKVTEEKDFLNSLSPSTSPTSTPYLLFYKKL
Summary of the method: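 Deubiquitinase activity followed as kinetic rhodamine fluorescence release from 150 nM Ub-Rho. 1 nM USP1/UAF1 with compound, after 15 min room-temperature preincubation, in HEPES pH 7.8 buffer containing TCEP, EDTA, BSA and Tween-20.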

[14] = Primary qHTS for small molecule stabilizers of the endoplasmic reticulum resident proteome: Secreted ER Calcium Modulated Protein (SERCaMP) assay (AID 1508630); conditions: SH-SY5Y GLuc-SERCaMP (Gaussia luciferase released on ER calcium loss) secretion, thapsigargin, luminescence; series mostly up to 38.4 µM; also: % is scaled to controls: 0 for no effect and ±100 for the full control effect
Summary of the method: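 GLuc-SERCaMP-expressing SH-SY5Y cells, pretreated 16 h with compound, are challenged with thapsigargin to empty ER calcium stores; after 4 h, coelenterazine is added directly to the medium and luminescence is imaged.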

[15] = biological target: Cytochrome P450 2C19 (Homo sapiens) (UniProt P33261); assay: qHTS Assay for Inhibitors and Substrates of Cytochrome P450 2C19 (AID 899); conditions: recombinant CYP2C19, luciferin-H EGE luminescence; series mostly up to 57.1 µM; also: potency is read from the fitted curve at half-maximal effect; nearly all actives have a fitted effect of over 60% in size
Chain of Cytochrome P450 2C19 (Homo sapiens) (P33261 whole entry, looked up): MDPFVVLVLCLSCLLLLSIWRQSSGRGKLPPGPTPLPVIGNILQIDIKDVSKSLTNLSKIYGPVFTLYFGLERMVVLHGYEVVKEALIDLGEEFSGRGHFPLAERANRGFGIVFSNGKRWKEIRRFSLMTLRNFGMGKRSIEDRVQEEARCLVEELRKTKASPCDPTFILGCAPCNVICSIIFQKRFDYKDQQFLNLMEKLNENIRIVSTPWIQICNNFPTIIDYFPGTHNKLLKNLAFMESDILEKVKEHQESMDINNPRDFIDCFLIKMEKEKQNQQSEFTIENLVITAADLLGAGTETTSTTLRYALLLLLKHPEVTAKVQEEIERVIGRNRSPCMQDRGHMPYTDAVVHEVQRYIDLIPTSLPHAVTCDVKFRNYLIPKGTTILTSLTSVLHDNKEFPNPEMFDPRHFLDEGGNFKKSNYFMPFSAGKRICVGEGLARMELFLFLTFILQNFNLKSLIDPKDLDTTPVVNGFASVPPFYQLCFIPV
Summary of the method: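 In 50mM KPO4, the reaction held 5nM enzyme and KM-level (10uM) Luciferin-H EGE; it ran 60 min at 37C after NADPH regeneration and a 10 min compound preincubation. Luminescence values were scaled to 57uM ketoconazole as complete inhibition.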

[16] = qHTS Assay for Identification of Small Molecule Agonists for Hypoxia Response Element Signaling Pathway (AID 914; active = well fitted activation curve with a large enough effect in the signal ratio, with a control signal flat, not every such curve was filed as active; the % refers to the signal ratio; also: % of control where 0% means no effect); conditions: ME-180 (cervical carcinoma) HRE-bla reporter, beta-lactamase ratio, CoCl2, 17 h; activation: hits give high values
Summary of the method: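 qHTS titration; ME-180 HRE-bla cells; EC50 CoCl2 co-treatment, 17 h at 37 degrees Celsius; CCF4 dye, ex 405nm, em 460nm and 530nm; %Activity from ratio; AC50.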

[17] = biological target: Dual specificity protein kinase CLK4 (Homo sapiens) (UniProt Q9HAZ1); assay: qHTS Assay for Inhibitors of CDC-like Kinase 4 (ADP-Glo Assay) (AID 1771); conditions: recombinant CLK4, ADP-Glo luminescence; series mostly up to 80 µM; also: potency is read from the fitted curve at half-maximal effect; nearly all actives have a fitted effect of over 70% in size
Summary of the method: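 Luminescence from ADP-Glo reports ADP produced by 25 nM Clk4 acting on 100 uM RS repeat peptide with 1 uM ATP over 1 hr at room temperature; residual ATP is depleted before ADP is converted to ATP for detection.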

[18] = biological target: Cytochrome P450 2C9 (Homo sapiens) (UniProt P11712); assay: qHTS Assay for Inhibitors and Substrates of Cytochrome P450 2C9 (AID 883); conditions: recombinant CYP2C9, luciferin-H luminescence, 60 min; series mostly up to 57.1 µM; also: % is scaled to controls: 0 for no effect and ±100 for the full control effect; nearly all actives have a fitted effect of over 60% in size
Summary of the method: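 CYP2C9 deoxyluciferin hydroxylation, 37C, 60 min with NADPH regeneration; 10nM enzyme, 100uM Luciferin-H (KM). Glo detection reagent stopped reaction; luminescence normalized to sulphaphenazole (57uM) full inhibition.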

Structure (SMILES)	Potency [1] [µM]	activity change, negative = inhibition [2] [%]	Potency [3]	activity change, negative = inhibition [4] [%]	activity, negative = inhibition [5] [%]	Potency [6] [µM]	Potency [7] [µM]	Potency [8]	Potency [9]	Potency [10]	Potency [11]	Potency [12]	Potency [13]	outcome [14]	Potency [15]	activation [16] [%]	Potency [17]	activity change, negative = inhibition [18]
Cc1noc(C)c1-c1nccc(NCc2ccccc2)n1	> 2.29	0.193	794 nM (active)	-7.38	-0.39	> 46	> 46	inactive	inactive	5.01 µM (active)	inactive	inactive	25.1 µM (active)	inactive	–	–	–	–
Clc1ccccc1-c1nccc(NCCN2CCOCC2)n1	> 11.4	4.13	2000 nM (active)	3.47	5.58	> 46	> 46	inactive	inactive	–	inactive	inactive	inactive	inactive	5.01 µM (active)	–	–	–
CN(Cc1ccco1)c1ncncc1-c1cccnc1	> 11.4	1.77	5010 nM (active)	-11.4	17.1	> 46	> 46	inactive	inactive	2.51 µM (active)	inactive	inactive	inactive	inactive	–	–	–	–
COc1ccccc1-c1cc(NCc2cnc(C)cn2)ncn1	> 11.4	5.08	12600 nM (active)	2.34	2.04	> 46	> 46	inactive	inactive	–	–	–	inactive	inactive	–	25.8	28.2 µM (active)	–
Cc1noc(C)c1-c1nc(NC2CC2)c2ccccc2n1	> 11.4	13.4	–	-6.72	7.05	> 46	> 46	inactive	inactive	–	–	–	inactive	inactive	–	–	14.1 µM (active)	–
CN(C)C(=O)c1ccc(-c2cncnc2-n2ccnc2)cc1	> 11.4	-3.64	20000 nM (active)	13	3.39	> 46	> 46	inactive	inactive	–	inactive	inactive	inactive	inactive	–	–	–	–
Cn1cc(-c2nc3cncnc3n(C3CC3)c2=O)c2ccccc21	> 11.4	-14.5	200 nM (active)	9.91	-6.67	> 9.22	> 46	inactive	inactive	–	inactive	inactive	inactive	inactive	–	–	–	–
COc1cccc(-c2cncnc2NCc2cccnc2)c1	> 11.4	-6.26	794 nM (active)	-6.72	3.03	> 46	> 46	inactive	inactive	1.26 µM (active)	–	inactive	inactive	inactive	0.316 µM (active)	–	–	–
CN(C)C(=O)c1ccc(-c2ccc3ncnc(N4CCNCC4)c3c2)cc1	> 11.4	-26.4	inactive	4.61	-3.14	> 46	> 46	inactive	inactive	–	–	inactive	inactive	inactive	–	–	–	–
Cc1ccccc1-c1cc(NCc2cccnc2)ncn1	> 11.4	6.3	3980 nM (active)	2.72	-6.88	> 46	> 46	inactive	inactive	–	inactive	inactive	inactive	inactive	–	–	–	–
Cc1noc(C)c1-c1nccc(NCc2cccs2)n1	> 11.4	3.65	501 nM (active)	-16.6	2.65	> 46	> 46	inactive	–	–	inactive	–	–	inactive	–	–	35.5 µM (active)	–
CN(Cc1ccco1)c1cc(-c2cccc(C#N)c2)ncn1	> 11.4	-7.22	794 nM (active)	11.4	8.43	> 46	> 46	inactive	inactive	–	–	–	inactive	inactive	–	–	28.2 µM (active)	12.3% [at 2.29 µM]
COc1ccc(CNc2ncnc3ccc(-c4ccc5c(c4)OCO5)cc23)c(OC)c1	–	-16.9	–	–	-5.8	> 46	> 46	inactive	–	–	–	398 nM (active)	inactive	inactive	–	–	1.41 µM (active)	–
